# Source: PubChem
# ALOX15 inhib: blocks human 15-lipoxygenase activity. P16050. purified 15hLO-1, xylenol orange hydroperoxide absorbance. Potency, µM (titrated, usually from 57.1 µM), most hits filed as inhibitors. actives 1.4% (n = 74,000). AID 887; note: nearly all actives have a fitted effect of over 55% in size
# Target sequence (P16050 whole entry, looked up): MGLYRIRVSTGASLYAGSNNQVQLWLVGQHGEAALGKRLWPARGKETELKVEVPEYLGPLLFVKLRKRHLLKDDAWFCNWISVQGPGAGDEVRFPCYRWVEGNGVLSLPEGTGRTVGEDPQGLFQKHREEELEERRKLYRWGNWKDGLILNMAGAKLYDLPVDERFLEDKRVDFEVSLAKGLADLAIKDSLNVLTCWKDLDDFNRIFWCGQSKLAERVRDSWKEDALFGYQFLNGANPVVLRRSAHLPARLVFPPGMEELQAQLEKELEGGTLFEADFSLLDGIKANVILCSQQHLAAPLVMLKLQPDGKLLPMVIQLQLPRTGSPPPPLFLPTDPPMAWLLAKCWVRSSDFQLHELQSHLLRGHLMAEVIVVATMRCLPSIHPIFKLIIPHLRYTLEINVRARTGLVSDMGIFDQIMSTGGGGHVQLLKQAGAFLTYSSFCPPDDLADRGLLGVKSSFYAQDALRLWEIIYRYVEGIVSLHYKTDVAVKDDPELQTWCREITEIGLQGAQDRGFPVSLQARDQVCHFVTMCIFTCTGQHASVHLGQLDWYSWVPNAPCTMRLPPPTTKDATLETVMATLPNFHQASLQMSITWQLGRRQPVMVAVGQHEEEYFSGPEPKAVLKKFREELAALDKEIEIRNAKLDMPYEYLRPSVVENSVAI
#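 Inhibition is scored from a chromogenic endpoint. After 15 min enzyme-compound contact, arachidonic acid (50 uM final) reacts 6 min with 40 nM 15hLO-1 at room temperature, then Fe-XO reagent is added for 30 min and absorbance ratio recorded.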
# 15-hLO-2 inh: blocks human 15-lipoxygenase 2 activity; purified 15hLO-2, xylenol orange hydroperoxide absorbance; actives 0.56% (n = 110,000); O15296; Potency, µM (titrated, usually from 57.1 µM), actives largely listed as inhibitors; note: nearly all actives have a fitted effect of over 60% in size
#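 Purified human 15hLO-2 (50 nM final) preincubated with compounds 15 min at room temperature in 25 mM Hepes pH 7.5, 0.01% Triton X-100, then 45 uM arachidonic acid added for 90 min; hydroperoxide detected via ferrous/xylenol orange, 573/405 nm absorbance ratio.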
# Hits are given with their value; 0 = inactive; ? = inconclusive; - = not tested or not shown; ! = not active in a repeat; [ ] = dose if it differs, or a comment. Many of the other results were omitted from the sample, so hits are more common in it than they were. Calls come from the whole dose curve; as a rule, active = well fitted inhibition curve with a large enough effect; inconclusive = small, poorly fitted or top-dose-only effect; inactive = no such curve, though single readings can be large or run the other way.
SMILES,ALOX15 inhib,15-hLO-2 inh
CCCCCCn1c(N)c(C(=O)NCCN2CCOCC2)c2nc3ccccc3nc21,16µM,0[2.29 µM]
CCN(CC)c1ncnc2c1ncn2[C@@H]1O[C@@H](COP(=O)(O)OP(=O)(O)C(Br)(Br)P(=O)(O)O)[C@H](O)[C@@H]1O,0,0
CCCCCn1c(N)c(C(=O)NCCN2CCOCC2)c2nc3ccccc3nc21,0,0
Oc1ccc(Cl)cc1Cc1cc(Cl)ccc1O,13µM,0
CC1=NN(c2ccc(S(=O)(=O)O)cc2C)C(=[OH+])[C@H]1N=Nc1cc(S(=O)(=O)O)ccc1C(=O)O.O.[Cr],0[11.4 µM],0[11.4 µM]
c1ccc2c(c1)Nc1ccccc1S2,6.3µM,5µM
c1ccc([C@H]2CNCc3ccccc32)cc1,0,0
CC1(C)CCC(C)(C)c2c1ccc(O)c2Cc1c(O)ccc2c1C(C)(C)CCC2(C)C,0[11.4 µM],0[11.4 µM]
CC[C@H](CO)NC(=O)[C@@H]1C=C2c3cccc4[nH]cc(c34)C[C@@H]2N(C)C1,0,0
CN1CCC[C@@H]1c1cccnc1.O=C(O)c1ccccc1O.O=C([OH2+])c1ccccc1O.O=C([OH2+])c1ccccc1O.[Mn],0[11.4 µM],0[11.4 µM]
CCCCC/C=C\C/C=C\C/C=C\C/C=C\CCCC(=O)NCc1ccc(O)c(OC)c1,-,0[0.0915 µM]
C[C@@]12CC[C@H]3[C@@H](CC[C@@H]4C[C@H](O)CC[C@]43C)[C@H]1CC[C@H]2O,0,0
O=C1c2ccccc2C(=O)c2ccccc21,0,0
Cc1c(OCC(F)(F)F)ccnc1CS(=O)c1nc2ccccc2[nH]1 (centres undefined),25µM!,?
O=C(O)c1cccc(Cl)c1,0,0
COc1ccc2[nH]cc(C3=CCNCC3)c2c1,0,0
CCOc1ccc(-n2c(=O)c3c4c(sc3n(CC(=O)NCc3ccco3)c2=O)CCC4)cc1,0,?
ClCC[N+]12CC[N+](CCCl)(CC1)C2 (tested in a mixture with another compound),0[11.4 µM],0[11.4 µM]
CC(C)=CCCC1(C)C=Cc2c(O)c3c(c(CC=C(C)C)c2O1)OC12C(=CC4CC1C(C)(C)OC2(C/C=C(/C)C(=O)O)C4O)C3=O (centres undefined),20µM,0
C=CCN1CC[C@@]23CCCC[C@@H]2[C@@H]1Cc1ccc(O)cc13,0,0
O=C(c1csc2c1CCCCC2)N1CCC2(CC1)OCCO2,0,0
Cc1ccc(NC(=[OH+])c2cc3ccccc3cc2O)c(C)c1.Cc1ccc(NC(=[OH+])c2cc3ccccc3cc2O)c(C)c1.[Ni],4µM,0[11.4 µM]
CC[C@]1(OC(=O)CN)C(=O)OCc2c1cc1n(c2=O)Cc2cc3ccccc3nc2-1,0[11.4 µM],0[11.4 µM]
C[C@]1(C(=O)O)[C@@H]2CC[C@@H](O2)[C@@]1(C)C(=O)O,0,0
C[CH2][Hg][S]c1ccccc1C(=O)O,1.3µM,0.63µM
SMILES,ALOX15 inhib,15-hLO-2 inh
Cc1ccccc1C1=NCC(=O)N(CC(=O)NCc2ccco2)c2sc3c(c21)CCCC3,25µM,0
Oc1ccccc1O,16µM,?
CC(C)=CCCC1(C)C=Cc2c(O)c3c(c(CC=C(C)C)c2O1)OC12C(=CC4CC1C(C)(C)OC2(C/C=C(/C)C(=O)O)C4=O)C3=O (centres undefined),16µM,?
COc1cc2c(cc1OC)[C@@]13CCN4C=C5CCO[C@H]6CC(=O)N2[C@@H]1[C@@H]6[C@H]5C[C@H]43,0[11.4 µM],0[11.4 µM]
O=C(O)[C@H]1CCN1,0,0
NCCc1ccc(S(=O)(=O)O)cc1[N+](=O)[O-],0[11.4 µM],0[11.4 µM]
Oc1cccc(Cl)c1Cl,0,0
O=C(O)CN1CCN(CC(=O)O)CC(=O)[O][Hg][O]C(=O)C1,0.16µM,0.32µM
N[C@H](Cc1ccc(N(CCCl)CCCl)cc1)C(=O)O,0,0
O=C1C=CC(=O)c2c(O)cccc21,2µM,3.2µM
Oc1cc2c(cc1O)[C@H]1c3ccccc3CN[C@H]1CC2,0,6.3µM
CCNC(C)(C)[C@@H](SS)c1ccc(Br)cc1,0[11.4 µM],0[11.4 µM]
NC(=O)CN1C[C@@H](O)CC1=O,0,0
CCCCC/C=C\C/C=C\C/C=C\C/C=C\CCCC(=O)O,0.32µM,?
O=C(c1cc2c(s1)CCCC2)N1CCC2(CC1)OCCO2,0,7.9µM
Oc1ccc(Cl)cc1Cl,0,0
C#CCN[C@@H](C)Cc1ccccc1,0,0
O=S1OCC2C(CO1)C1(Cl)C(Cl)=C(Cl)C2(Cl)C1(Cl)Cl (centres undefined),0,0
C[C@@]12Cc3cnc(-c4ccccc4)nc3C[C@@H]1CC[C@@H]1[C@H]3CC[C@@](C)(O)[C@]3(C)CC[C@@H]12,0[11.4 µM],0[11.4 µM]
C=CCN1CC[C@]23c4c5ccc(O)c4O[C@@H]2C(=O)CC[C@@]3(O)[C@H]1C5,0,0
N#C/C(=C\c1ccc(O)c(O)c1)C(N)=S,4µM,25µM
CN(C)CS/C(N)=N/[C@H](O)C(Cl)(Cl)Cl,0[11.4 µM],0[11.4 µM]
C[C@]12CC[C@H](O)C[C@@H]1CC[C@H]1[C@H]2CC[C@]2(C)[C@H](C(=O)CO)CC[C@@H]12,0,0
NC(=O)CI,32µM,?
COCCCOc1ccnc(CS(=O)c2nc3ccccc3[nH]2)c1C (centres undefined),-,13µM
SMILES,ALOX15 inhib,15-hLO-2 inh
O=C(O)[C@@H]1[C@H](C(=O)O)[C@]2(Cl)C(Cl)=C(Cl)[C@@]1(Cl)C2(Cl)Cl,2.5µM,?
COc1ccc2c(c1)CC1(CN2C)C(=O)NC(=O)N(CCc2ccccc2)C1=O (centres undefined),16µM,0
COc1cc(CN2C(=O)NC(=O)C3(Cc4cc(C)ccc4N(C)C3)C2=O)cc(OC)c1 (centres undefined),0,0
CCCCCCCCC(=O)NCc1ccc(O)c(OC)c1,25µM!,0
N#CCCCC[N+]12CN3CN(CN(C3)C1)C2,0[11.4 µM],0[11.4 µM]
CC1=NN(c2ccccc2)C(=O)[C@@H]1N=Nc1ccc([As](=O)(O)O)c(O)c1,0[11.4 µM],0[11.4 µM]
C[C@@]12CC[C@H]3[C@@H](CCC4=C(O)C(=O)CC[C@]43C)[C@H]1CCC2=O,0,0
O=C(O)c1cc[c]([Hg][Cl])cc1,1.6µM,3.2µM
CCCCCCCCCCCCCC(=O)O[C@H]1[C@@H](C)[C@@]2(O)[C@@H](C=C(CO)C[C@]3(O)C(=O)C(C)=C[C@@H]23)C2C(C)(C)[C@]21OC(C)=O (some centres undefined),0,0
CCC1=C(C[C@H]2NCCc3cc(OC)c(OC)cc32)C[C@H]2c3ccccc3CCN2C1,0[11.4 µM],0[11.4 µM]
CNc1ccccc1C(=O)O,0,0
CC[C@@H]1CN2CCc3cc(OC)c(OC)cc3[C@H]2C[C@@H]1C[C@@H]1NCCc2cc(OC)c(OC)cc21,0,0
C(=NCCN1CCOCC1)=NC1CCCCC1,0[11.4 µM],0[11.4 µM]
S=C=Nc1cccc2ccccc12,?,0
COc1c(CC=C(C)C)c2c(c3oc(=O)c(-c4ccc(O)cc4)c(O)c13)C=CC(C)(C)O2,0,0
CN1CC=C(c2c[nH]c3ccccc23)CC1,0.63µM,-
CCCC[N+]1(C)[C@@H]2CC(OC(=O)[C@@H](CO)c3ccccc3)C[C@H]1[C@H]1O[C@H]12 (some centres undefined),0,0
CCCCC/C=C\C/C=C\C/C=C\C/C=C\CCCC(=O)NCCCl,-,0[0.0915 µM]
NC[C@@H](O)CSP(=O)(O)O,0[11.4 µM],0[11.4 µM]
CC(C)CCCC1(C)C=Cc2c(O)c3c(c(CCC(C)C)c2O1)OC12C(CC4CC1C(C)(C)OC2(CCC(C)C(=O)O)C4O)C3=O (centres undefined),?,0
